Data from PubChem BioAssay (Tox21).
Results filed as inconclusive are left out. Unmarked numbers belong to inactive results. Activity calls are given as the source filed them. Unless noted, calls follow the shape of the dose curve; as a rule, active = well fitted curve in the direction sought with a large enough effect in the repeat runs; inconclusive = weak or mixed curves; inactive = no such curve, though single readings can be large; an effect the other way counts as inactive or inconclusive.

System: not listed separately
Assay: qHTS assay to identify small molecule antagonists of the thyroid receptor (TR) signaling pathway - cell viability counter screen (AID 743064); also: nearly all actives have a fitted effect of over 50% in size; also: potency is read from the fitted curve at half-maximal effect
Conditions: GH3.TRE-Luc viability, CellTiter-Fluor, 24 h; series mostly up to 70.3 µM; activity change, negative = cytotoxic: at the top concentration
Procedure, shortened: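 Rat GH3 pituitary tumor cells stably expressing two TR response elements driving luciferase were plated, rested 4 h, then dosed with library compounds and T3 (1 nM final). After 23.5 h at 37 °C, CellTiter-Fluor was added for 30 min and fluorescence recorded.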
% is scaled to controls: 0 for no effect and ±100 for the full control effect.

| Compound | activity change, negative = cytotoxic | Potency |
| --- | --- | --- |
| O=C(O)C[C@H](NC(=O)OCc1ccccc1)C(=O)O | 10.7% |  |
| CCCCCCCC/C=C\CCCCCCCCCCCC(=O)O | -10.9% [at 95 µM] |  |
| Nc1nnc(-c2ccc([N+](=O)[O-])o2)o1 |  | 61.1 µM (active) |
| O=C1CCCCCCCCCCOCCCCO1 | -6.86% |  |
| CCCCCC[C@@H](O)C/C=C\CCCCCCCC(=O)O |  | inactive |
| CCC(C)COC(=O)CC(C)C (centres undefined) | 1.65% |  |
| CCC(=O)OC | -0.679% [at 95 µM] |  |
| Cc1ccc(Cl)c(Nc2ccccc2C(=O)O)c1Cl | -22.7% |  |
| Oc1ccc(Cl)c2cccnc12 |  | 7.5 µM (active) |
| COc1ccccc1N1CCN(CC(O)COc2cccc3ccccc23)CC1 (centres undefined) |  | 26.6 µM (active) |
| CCOc1ccc(Cc2nccc3cc(OCC)c(OCC)cc23)cc1OCC | 12.1% [at 32.5 µM] |  |
| Cc1cccc(O)c1N | -27.7% [at 95 µM] |  |
| C=C(C)[C@@H]1CCC2=CCC[C@@H](C)[C@]2(C)C1 | -4.89% |  |
| O=C1c2ccccc2C(=O)C1c1ccc(Br)cc1 | -1.4% |  |
| O=C1c2ccccc2C(=O)c2c(O)c(O)cc(O)c21 |  | 54.5 µM (active) |
| O=C(O)c1ccc(OCCCOc2ccc(C(=O)O)cc2)cc1 | -8.62% |  |
| COC(=O)CS | 7.11% |  |
| CCCCCCCCC(CCCCCC)C(=O)O (centres undefined) | -2.74% |  |
| O=C1Cc2ccccc2N1c1c(Cl)cccc1Cl | -0.101% |  |
| CC(C)C(O)(c1ccc(OC(F)(F)F)cc1)c1cncnc1 (centres undefined) | -21.1% |  |
| O=[N+]([O-])c1ccc(Nc2ccc(Nc3ccccc3)c(S(=O)(=O)O)c2)c([N+](=O)[O-])c1 |  | 48.6 µM (active) |
| CC(=O)[C@H]1[C@H](C#N)C[C@H]2[C@@H]3CC=C4C[C@@H](O)CC[C@]4(C)[C@H]3CC[C@@]21C | -2.64% |  |
| Oc1c(I)cc(I)c2cccnc12 | -18.6% |  |
| O=C(CCc1ccc(O)cc1)c1c(O)cc(O)cc1O |  | 55.7 µM (active) |
| COc1ccccc1Oc1c(NS(=O)(=O)c2ccc(C(C)(C)C)cc2)nc(-c2ncccn2)nc1OCCO | 20% |  |
| CCCC(C(=O)OCCN(CC)CC)(c1ccccc1)c1ccccc1 |  | 23.7 µM (active) |
| CCCCCCCCOc1ccc(C(=O)O)cc1 | -20% |  |
| Oc1cccc(Nc2ccccc2)c1 | -15.3% [at 95 µM] |  |

System: not listed separately
Assay: qHTS assay to identify small molecule antagonists of the thyroid receptor (TR) signaling pathway (AID 743065); also: nearly all actives have a fitted effect of over 55% in size; also: potency is read from the fitted curve at half-maximal effect
Conditions: GH3.TRE-Luc, T3-stimulated luciferase inhibition, 23.5 h; series mostly up to 70.3 µM; activity, negative = inhibition: at the top concentration
Procedure, shortened: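 GH3.TRE-Luc rat pituitary cells carrying two TR response elements driving luciferase were plated for 4 h, given compound plus 1 nM T3 (final), and incubated 23.5 h at 37 C. ONE-Glo luminescence measured reporter inhibition; CellTiter-Fluor fluorescence tracked cytotoxicity.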

| Compound | Potency | activity, negative = inhibition |
| --- | --- | --- |
| c1ccc2sc(SN(C3CCCCC3)C3CCCCC3)nc2c1 | 21.4 µM (active) |  |
| O=C1c2ccccc2C(=O)C1(O)O | 54.8 µM (active) |  |
| FC(F)(F)c1ccccc1Cl |  | 0% [at 95 µM] |
| N#CCCN(CCO)CCO |  | 26.7% |
| Cc1ccccc1S |  | -3.04% |
| CCCCCC#CC(=O)OC |  | 3.99% |
| CC(C)=CC(=O)C=C(C)C |  | 28.6% |
| C/C=C\C/C=C/CCCCCCCCOC(C)=O | 68.6 µM (active) |  |
| CCOC(=O)c1ccc(I)cc1 |  | -3.89% [at 95 µM] |

System: thyroid hormone receptor (rat, GH3 cells)
Assay: qHTS assay to identify small molecule agonists of the thyroid receptor (TR) signaling pathway (AID 743066; calls by dose curve)
Conditions: GH3.TRE-Luc cells, TR agonist luciferase, 24 h; series mostly up to 83.9 µM; activation: at the top concentration

| Compound | activation | outcome |
| --- | --- | --- |
| c1ccc2sc(SN(C3CCCCC3)C3CCCCC3)nc2c1 | 0.96% [at 95.2 µM] |  |
| O=C1CCCCCCCCCCOCCCCO1 | 0.0215% |  |
| CCCCCC[C@@H](O)C/C=C\CCCCCCCC(=O)O |  | inactive |
| CCC(C)COC(=O)CC(C)C (centres undefined) | -2.26% |  |
| Cc1ccc(Cl)c(Nc2ccccc2C(=O)O)c1Cl | -7.5% |  |
| O=C1c2ccccc2C(=O)C1(O)O | -3.2% [at 95.2 µM] |  |
| FC(F)(F)c1ccccc1Cl | 0.0824% [at 95.2 µM] |  |
| N#CCCN(CCO)CCO | 0.613% |  |
| COc1ccccc1N1CCN(CC(O)COc2cccc3ccccc23)CC1 (centres undefined) | -6.12% |  |
| CCOc1ccc(Cc2nccc3cc(OCC)c(OCC)cc23)cc1OCC | -2.78% [at 39.4 µM] |  |
| Cc1cccc(O)c1N | -1.52% [at 95.2 µM] |  |
| C=C(C)[C@@H]1CCC2=CCC[C@@H](C)[C@]2(C)C1 | -2.05% |  |
| O=C1c2ccccc2C(=O)c2c(O)c(O)cc(O)c21 | -3.46% |  |
| Cc1ccccc1S | -1.27% |  |
| CCCCCC#CC(=O)OC | 0.644% |  |
| CC(C)=CC(=O)C=C(C)C | 0.269% |  |
| C/C=C\C/C=C/CCCCCCCCOC(C)=O | -3.73% |  |
| CCCCCCCCC(CCCCCC)C(=O)O (centres undefined) | -3.35% |  |
| O=C1Cc2ccccc2N1c1c(Cl)cccc1Cl | -3.39% |  |
| CC(C)C(O)(c1ccc(OC(F)(F)F)cc1)c1cncnc1 (centres undefined) | -4.66% |  |
| O=[N+]([O-])c1ccc(Nc2ccc(Nc3ccccc3)c(S(=O)(=O)O)c2)c([N+](=O)[O-])c1 | -3.9% |  |
| CC(=O)[C@H]1[C@H](C#N)C[C@H]2[C@@H]3CC=C4C[C@@H](O)CC[C@]4(C)[C@H]3CC[C@@]21C | -6.65% |  |
| CCOC(=O)c1ccc(I)cc1 | -0.795% [at 95.2 µM] |  |
| O=C(CCc1ccc(O)cc1)c1c(O)cc(O)cc1O | -0.425% [at 95.2 µM] |  |
| CCCCCCCCOc1ccc(C(=O)O)cc1 | -6.88% |  |
| Oc1cccc(Nc2ccccc2)c1 | -0.384% [at 95.2 µM] |  |

Target: Estrogen receptor (Homo sapiens) (UniProt P03372)
Sequence (P03372 whole entry, looked up): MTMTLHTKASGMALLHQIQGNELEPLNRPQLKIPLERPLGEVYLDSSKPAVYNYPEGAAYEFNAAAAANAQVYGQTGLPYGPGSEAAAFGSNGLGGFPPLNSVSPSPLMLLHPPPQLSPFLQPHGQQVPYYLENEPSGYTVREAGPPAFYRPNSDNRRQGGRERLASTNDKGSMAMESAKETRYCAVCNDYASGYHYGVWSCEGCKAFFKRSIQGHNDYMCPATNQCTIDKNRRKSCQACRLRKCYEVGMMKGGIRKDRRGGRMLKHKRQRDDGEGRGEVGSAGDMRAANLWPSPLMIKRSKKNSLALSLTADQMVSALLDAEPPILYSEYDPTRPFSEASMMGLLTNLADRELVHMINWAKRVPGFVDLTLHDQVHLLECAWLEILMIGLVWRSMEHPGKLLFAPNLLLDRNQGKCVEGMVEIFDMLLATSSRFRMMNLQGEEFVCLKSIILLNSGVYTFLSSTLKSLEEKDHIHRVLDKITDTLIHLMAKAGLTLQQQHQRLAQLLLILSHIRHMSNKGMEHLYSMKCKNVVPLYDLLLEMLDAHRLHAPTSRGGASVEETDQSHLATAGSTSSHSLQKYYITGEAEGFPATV
Assay: qHTS assay to identify small molecule antagonists of the estrogen receptor alpha (ER-alpha) signaling pathway (AID 743069; active = well fitted curve in the direction sought with a large enough effect in the signal ratio in the repeat runs, not every such curve was filed as active; the % refers to the signal ratio; also: potency is read from the fitted curve at half-maximal effect)
Conditions: HEK293 ER-alpha-UAS-bla, beta-lactamase ratio, antagonist mode; series mostly up to 69.4 µM; activity, negative = inhibition: at the top concentration
Procedure, shortened: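 Estradiol-stimulated ER-alpha-UAS-bla HEK293 cells, 18 hr compound exposure at 37C. LiveBLAzer B/G substrate, 2 hr RT, fluorescence read.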

| Compound | activity, negative = inhibition | Potency |
| --- | --- | --- |
| O=C(O)C[C@H](NC(=O)OCc1ccccc1)C(=O)O | 8.18% |  |
| CCCCCCCC/C=C\CCCCCCCCCCCC(=O)O | -11% [at 79.1 µM] |  |
| c1ccc2sc(SN(C3CCCCC3)C3CCCCC3)nc2c1 | 11.6% [at 79.1 µM] |  |
| Nc1nnc(-c2ccc([N+](=O)[O-])o2)o1 | -28.9% |  |
| CCC(C)COC(=O)CC(C)C (centres undefined) | 7.38% |  |
| CCC(=O)OC | 6.6% [at 79.1 µM] |  |
| O=C1c2ccccc2C(=O)C1(O)O | -14.9% [at 79.1 µM] |  |
| FC(F)(F)c1ccccc1Cl | 7.38% [at 79.1 µM] |  |
| N#CCCN(CCO)CCO | -17.5% |  |
| C=C(C)[C@@H]1CCC2=CCC[C@@H](C)[C@]2(C)C1 | 38.1% |  |
| O=C1c2ccccc2C(=O)C1c1ccc(Br)cc1 | 8.42% |  |
| O=C1c2ccccc2C(=O)c2c(O)c(O)cc(O)c21 | -1.99% |  |
| COC(=O)CS | -15.4% |  |
| Cc1ccccc1S | -12.8% |  |
| CCCCCC#CC(=O)OC | 21.5% |  |
| CC(C)=CC(=O)C=C(C)C | 7.18% |  |
| C/C=C\C/C=C/CCCCCCCCOC(C)=O | -19.1% |  |
| Oc1c(I)cc(I)c2cccnc12 |  | 6.01 µM [cytotoxic] (active) |
| CCOC(=O)c1ccc(I)cc1 | 7.79% [at 79.1 µM] |  |
| COc1ccccc1Oc1c(NS(=O)(=O)c2ccc(C(C)(C)C)cc2)nc(-c2ncccn2)nc1OCCO | -27.9% |  |
| CCCC(C(=O)OCCN(CC)CC)(c1ccccc1)c1ccccc1 | 6.09% |  |
